Assay results: the supplement of paper PMC10646978
± gives the standard deviation.

What was measured:
Details in all cases: modulator concentration 10 µM
[1] = test system: RAW-Dual (murine macrophage reporter line); test: NF-kB reporter (SEAP) activity fold change vs agonist alone; higher = enhanced NF-kB activity
Outline: (§1)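 Overnight stimulation with a PRR agonist followed pre-incubation for 1 hour at 37 °C with compound at 10 μM final. This was done in RAW-Dual murine macrophage reporter cells seeded at 50 000 per well in 384-well plates. NF-κB (SEAP, QUANTI-Blue absorbance at 620 nm) and IRF (Lucia luciferase, QUANTI-Luc luminescence) were read from the supernatant. Each reporter's fold change relative to the mean agonist-only control on the same plate was averaged over replicate plates.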

[2] = test system: RAW-Dual (murine macrophage reporter line); test: IRF reporter (Lucia luciferase) activity fold change vs agonist alone; higher = enhanced IRF activity
Outline: as §1

[3] = test system: RAW-Dual (murine macrophage reporter line); test: viability score (confluency relative to resting cells, overnight) (fraction); higher = more viable, active = viable (0.7 or more)
Outline: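 RAW-Dual macrophages in 384-well plates were exposed overnight to compound at 10 μM final. Confluency was imaged with IncuCyte, and two confluency masks were generated with IncuCyte software over all imaged wells. The viability score is confluency expressed relative to resting cells. Compounds were called viable if both masks exceeded 70% of resting cells.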

[4] = agonist: CpG ODN 1826 0.5 ug/mL

| Structure (SMILES) | NF-kB reporter [1, 4] | NF-kB reporter ([1]; agonist: LPS 0.1 ug/mL) | NF-kB reporter ([1]; agonist: MPLA […]) | IRF reporter ([2]; agonist: 3'3'-cGAMP 10 ug/mL) | IRF reporter ([2]; agonist: LPS 0.1 ug/mL) | IRF reporter ([2]; agonist: MPLA […]) | viability score [3] |
| --- | --- | --- | --- | --- | --- | --- | --- |
| Cc1ccc(C(CNC(=O)Cc2cccc3ccccc23)N(C)C)cc1 (centres undefined) | 0.647 ± 0.033 | 1.13 ± 0.094 | 1.06 ± 0.048 | 0.899 ± 0.045 | 1.03 ± 0.12 | 1.23 ± 0.27 | 0.738 (active) |
| Cc1ccc2nc(C)c(NC(=O)c3ccc4ccccc4n3)c(=O)n2c1 | 0.787 ± 0.25 | 1.03 ± 0.14 | 0.823 ± 0.091 | 0.793 ± 0.04 | 1.02 ± 0.061 | 1.1 ± 0.23 | 0.994 (active) |
| CCOCCOC(=O)C1=C(C)NC2=C(C(=O)CCC2)C1c1coc2ccc(C)cc2c1=O (centres undefined) | 0.973 ± 0.083 | 0.961 ± 0.12 | 0.993 ± 0.12 | 1.01 ± 0.029 | 1.41 ± 0.14 | 1.18 ± 0.11 | 1.01 (active) |
| CCC(C)(C)C(=O)O[C@H]1C[C@@H](C)C=C2C=C[C@H](C)[C@H](CC[C@@H]3C[C@@H](O)CC(=O)O3)[C@H]21 | 2.33 ± 0.12 | 1.54 ± 0.13 | 1.82 ± 0.084 | 0.599 ± 0.061 | 0.747 ± 0.062 | 0.639 ± 0.17 | 0.219 (inactive) |
| CCN(CC)c1ccc2cc(-c3nnc(NCc4ccc(F)cc4)s3)c(=O)oc2c1 | 1.08 ± 0.085 | 0.955 ± 0.059 | 0.906 ± 0.055 | 0.941 ± 0.035 | 1.08 ± 0.13 | 0.981 ± 0.085 | 1.01 (active) |
| CC(N)c1ccc(Nc2ncc3cc(-c4ccncc4)ccc3n2)cc1.Cl.Cl.Cl (centres undefined) | 0.419 ± 0.069 | 1.26 ± 0.08 | 2.73 ± 0.16 | 0.173 ± 0.014 | 0.28 ± 0.05 | 0.42 ± 0.042 | 0.174 (inactive) |
| O=C(NN=Cc1ccc(O)c(O)c1)c1cc2ccccc2cc1O | 0.35 ± 0.03 | 0.729 ± 0.075 | 0.589 ± 0.038 | 0.229 ± 0.017 | 0.909 ± 0.072 | 0.794 ± 0.18 | 0.997 (active) |
| CN(C)C(=O)COC(=O)Cc1ccc(OC(=O)c2ccc(NC(=N)N)cc2)cc1.CS(=O)(=O)O | 1.04 ± 0.045 | 0.913 ± 0.083 | 1.01 ± 0.079 | 1.07 ± 0.049 | 1.21 ± 0.22 | 1.25 ± 0.4 | 0.829 (active) |
| CCNC(=O)c1ccc(CN2CCc3ccccc3C2)cc1 | 1.12 ± 0.09 | 1.13 ± 0.074 | 0.958 ± 0.059 | 0.905 ± 0.039 | 1.37 ± 0.29 | 1.04 ± 0.075 | 1.01 (active) |
| COc1ccccc1N1CCN(CC(O)COc2cccc3ccccc23)CC1.Cl.Cl (centres undefined) | 0.595 ± 0.13 | 0.696 ± 0.13 | 0.725 ± 0.048 | 0.654 ± 0.03 | 1.17 ± 0.34 | 1.17 ± 0.22 | 0.97 (active) |
| CCSC1=C(C#N)C2(CCCC2)C(C#N)C(=O)N1 (centres undefined) | 1.13 ± 0.18 | 0.964 ± 0.086 | 0.91 ± 0.081 | 0.789 ± 0.021 | 1.34 ± 0.2 | 1.42 ± 0.23 | 0.988 (active) |
| CCCCN(CCCC)S(=O)(=O)c1ccc(N2CCCC2=O)c([N+](=O)[O-])c1 | 1.02 ± 0.12 | 1.07 ± 0.071 | 1 ± 0.062 | 0.975 ± 0.15 | 1.1 ± 0.13 | 1.13 ± 0.27 | 1 (active) |
| NCC(=O)O | 0.965 ± 0.073 | 0.999 ± 0.064 | 0.96 ± 0.021 | 0.912 ± 0.068 | 1.02 ± 0.12 | 1.23 ± 0.21 | 1 (active) |
| CCCCCOC(=O)COc1ccc(S(=O)(=O)c2ccc(OCC(=O)OCCCCC)cc2)cc1 | 0.959 ± 0.079 | 0.964 ± 0.094 | 1.12 ± 0.14 | 1.02 ± 0.032 | 1.33 ± 0.21 | 1.61 ± 0.25 | 1.03 (active) |
| O=C(OC1Cc2c(O)cc(O)cc2OC1c1cc(O)c(O)c(O)c1)c1cc(O)c(O)c(O)c1 (centres undefined) | 0.321 ± 0.094 | 1.04 ± 0.083 | 1.02 ± 0.092 | 0.822 ± 0.029 | 1.13 ± 0.22 | 1.06 ± 0.1 | 1.01 (active) |
| COc1ccc(OC)c(S(=O)(=O)NCC2CC(=O)N(c3ccc(Cl)cc3)C2)c1 (centres undefined) | 0.857 ± 0.039 | 0.968 ± 0.12 | 0.911 ± 0.052 | 0.762 ± 0.035 | 1.27 ± 0.23 | 1.21 ± 0.35 | 1.01 (active) |
| CN1CCN(C(CC(=O)Nc2cccc(C(F)(F)F)c2)C(=O)O)CC1 (centres undefined) | 1.02 ± 0.051 | 1.09 ± 0.086 | 0.859 ± 0.038 | 0.979 ± 0.049 | 1.16 ± 0.1 | 1.17 ± 0.26 | 0.999 (active) |
| Cc1ccc(C(=O)c2cc(O)c(O)c([N+](=O)[O-])c2)cc1 | 0.889 ± 0.078 | 1.09 ± 0.056 | 1.07 ± 0.049 | 0.871 ± 0.048 | 0.917 ± 0.081 | 0.946 ± 0.075 | 0.995 (active) |
| CCN(CC)CCNC(=O)c1c(C)[nH]c(/C=C2\C(=O)Nc3ccc(F)cc32)c1C.O=C(O)C[C@H](O)C(=O)O | 0.186 ± 0.011 | 0.791 ± 0.11 | 0.636 ± 0.061 | 0.0261 ± 0.0039 | 0.048 ± 0.0053 | 0.0544 ± 0.016 | 0.117 (inactive) |
| Cc1ccccc1N=Nc1ccc(NC(=O)c2ccnn2C)c(C)c1 | 1.12 ± 0.21 | 1.06 ± 0.086 | 0.946 ± 0.077 | 0.98 ± 0.039 | 1.21 ± 0.15 | 1.25 ± 0.21 | 1.01 (active) |
| Cl.O=C1NCC2(CCN(CCc3ccccc3)CC2)O1 | 0.582 ± 0.028 | 0.641 ± 0.054 | 0.798 ± 0.082 | 0.672 ± 0.042 | 1.54 ± 0.26 | 1.78 ± 0.51 | 0.816 (active) |
| O=C(CCCN1CCC(O)(c2ccc(Cl)cc2)CC1)c1ccc(F)cc1 | 0.827 ± 0.13 | 0.893 ± 0.074 | 1.12 ± 0.098 | 1.05 ± 0.071 | 1.36 ± 0.092 | 1.38 ± 0.13 | 1.01 (active) |
| Cc1nnc(C)n1N=Cc1ccc(C(F)(F)F)cc1 | 0.898 ± 0.058 | 0.789 ± 0.061 | 0.962 ± 0.038 | 0.957 ± 0.04 | 0.909 ± 0.063 | 0.886 ± 0.093 | 0.996 (active) |
| Nc1ccc(O)c(C(=O)O)c1 | 1.08 ± 0.089 | 0.898 ± 0.12 | 1.04 ± 0.022 | 0.956 ± 0.053 | 0.923 ± 0.084 | 1.03 ± 0.13 | 0.989 (active) |
| COc1ccc2cc(CCC(C)=O)ccc2c1 | 1.23 ± 0.19 | 1.19 ± 0.56 | 1.06 ± 0.11 | 0.931 ± 0.03 | 1.18 ± 0.45 | 1.2 ± 0.098 | 0.95 (active) |
| CC1=C(C)CC2C(=O)N(c3ccccc3C)C(=O)C2C1 (centres undefined) | 0.797 ± 0.064 | 0.889 ± 0.068 | 1.06 ± 0.12 | 0.982 ± 0.045 | 1.35 ± 0.078 | 1.33 ± 0.15 | 1.01 (active) |
| COc1ccc(CNCc2cccc3ccccc23)cc1 | 0.715 ± 0.12 | 1.06 ± 0.1 | 1.15 ± 0.11 | 0.877 ± 0.035 | 0.945 ± 0.1 | 1.31 ± 0.14 | 0.967 (active) |
